Source: PubChem BioAssay (NCATS)
Values joined by “and” are separate entries in the source; they are usually repeats but may differ in a detail not shown here. Equal values may be shown once. Records with an inconclusive call do not appear. Some compounds were tested as several samples or in several runs, with calls that do not always agree. Active and inactive are the calls of the source. Calls follow the shape of the dose curve; as a rule, active = well fitted curve in the direction sought with a large enough effect; inconclusive = small, poorly fitted or top-dose-only effect, or another doubt; inactive = no such curve, though single readings can be large; an effect the other way counts as inactive or inconclusive.

Experiments:
CRL-7250 = normal cell line; assay: Cytotoxic Profiling of Annotated Libraries Using Quantitative High-Throughput Screening (AID 1296008); conditions: Five cell lines viability, CellTiter-Glo ATP luminescence, 48-72 h; max response: hits give low values; also: nearly all actives have a fitted effect of over 60% in size; also: potency is read from the fitted curve at half-maximal effect; as to max response: % is scaled to controls: 0 for no effect and ±100 for the full control effect
Procedure, shortened: (§1)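 Compounds were pin-transferred onto cells and incubated 48 or 72 hr at 37 degree Celsius, 95% humidity. CellTiter-Glo was added, plates sat 10 min at room temperature, then ATP-coupled luminescence was imaged as the viability read-out.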

HEK293 = assay: as above; conditions: Five cell lines viability, CellTiter-Glo ATP luminescence, 48-72 h; max response: hits give low values
Procedure, shortened: as §1

HaCat [1] = assay: as above; conditions: Five cell lines viability, CellTiter-Glo ATP luminescence, 48-72 h; max response: hits give low values
Procedure, shortened: as §1

KB-3-1 = assay: as above; conditions: Five cell lines viability, CellTiter-Glo ATP luminescence, 48-72 h; max response: hits give low values
Procedure, shortened: as §1

NIH3T3 [2] = assay: as above; conditions: Five cell lines viability, CellTiter-Glo ATP luminescence, 48-72 h; max response: hits give low values
Procedure, shortened: as §1

HACAT [3] = assay: qHTS assay to identify novel small-molecules to repurpose for Merkel cell carcinoma treatment (AID 1296009); conditions: MCC and control cell lines, CellTiter-Glo viability, 72 h; at 44.8 µM (top of the series) unless noted; also: nearly all actives have a fitted effect of over 60% in size
Procedure, shortened: (§2)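 Viability readout: ATP luminescence (CellTiter-Glo) after 72 hr drug exposure at 37 degree celsius. Dose-response format was 8 points for NPC and 11 points for MIPE; data normalized to in-plate controls.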

MCC-13 = assay: as above; conditions: MCC and control cell lines, CellTiter-Glo viability, 72 h; series mostly up to 46 µM
Procedure, shortened: as §2

MCC-26 = assay: as above; conditions: MCC and control cell lines, CellTiter-Glo viability, 72 h; series mostly up to 46 µM
Procedure, shortened: as §2

MKL-1 = assay: as above; conditions: MCC and control cell lines, CellTiter-Glo viability, 72 h; series mostly up to 46 µM
Procedure, shortened: as §2

MKL-2 = assay: as above; conditions: MCC and control cell lines, CellTiter-Glo viability, 72 h; series mostly up to 46 µM
Procedure, shortened: as §2

UISO = assay: as above; conditions: MCC and control cell lines, CellTiter-Glo viability, 72 h; series mostly up to 46 µM
Procedure, shortened: as §2

WaGa = assay: as above; conditions: MCC and control cell lines, CellTiter-Glo viability, 72 h; series mostly up to 46 µM
Procedure, shortened: as §2

TAB165 = assay: qHTS profiling for inhibitors of Plasmodium falciparum proliferation (AID 504749); also: potency is read from the fitted curve at half-maximal effect; nearly all actives have a fitted effect of over 60% in size; conditions: P. falciparum in erythrocytes, SYBR Green DNA, 72 h; series mostly up to 28.7 µM
Procedure, shortened: (§3)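 Quantitative HTS: compounds pinned into medium, infected erythrocytes added (0.3% parasitemia, 2.5% hematocrit), 72 h culture at 37 C under 5% CO2. Saponin/Triton lysis with SYBR Green I, overnight RT, then fluorescence read.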

W2 = assay: as above; conditions: P. falciparum in erythrocytes, SYBR Green DNA, 72 h; series mostly up to 28.7 µM
Procedure, shortened: as §3

HEK293T = assay: qHTS assay to identify novel small-molecules to repurpose for Merkel cell carcinoma treatment (AID 1296009); conditions: MCC and control cell lines, CellTiter-Glo viability, 72 h; at 44.8 µM (top of the series); also: nearly all actives have a fitted effect of over 60% in size
Procedure, shortened: as §2

NIH3T3 [4] = assay: as above; conditions: MCC and control cell lines, CellTiter-Glo viability, 72 h; at 44.8 µM (top of the series) unless noted
Procedure, shortened: as §2

C33A = assay: Primary qHTS to identify gynecologic anti-cancer compounds using libraries of approved drugs and bioactive compounds (AID 1345084); conditions: Gynecologic cancer cell panel viability, ATPlite luminescence, 48 h; series mostly up to 57.5 µM; also: nearly all actives have a fitted effect of over 55% in size; also: potency is read from the fitted curve at half-maximal effect
Procedure, shortened: (§4)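 ATP-based viability (ATPlite), 1,000 cells/well, 16 h pre-incubation, 48 h compound at 37 C, 5% CO2, 15 min RT before read.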

CAOV3 = assay: as above; conditions: Gynecologic cancer cell panel viability, ATPlite luminescence, 48 h; series mostly up to 57.5 µM
Procedure, shortened: as §4

CASKI = assay: as above; conditions: Gynecologic cancer cell panel viability, ATPlite luminescence, 48 h; series mostly up to 57.5 µM
Procedure, shortened: as §4

Es-2 = assay: as above; conditions: Gynecologic cancer cell panel viability, ATPlite luminescence, 48 h; series mostly up to 57.5 µM
Procedure, shortened: as §4

COc1ccc(-c2c(-c3ccc(O)cc3O)n[nH]c2C)cc1
inactive: outcome (HaCat [1]) inactive; activator | max response (KB-3-1) -14.6% | max response (NIH3T3 [2]) -24.1% | outcome (HACAT [3]) inactive; activator [at 92 µM] | Potency (MCC-13) | Potency (MCC-26) | Potency (MKL-1) | Potency (MKL-2) | Potency (UISO) | Potency (WaGa)
active: Potency (CRL-7250) 30.3 µM | Potency (HEK293) 27 µM

CCCc1nc2c(C)cc(-c3nc4ccccc4n3C)cc2n1Cc1ccc(-c2ccccc2C(=O)O)cc1
inactive: max response (CRL-7250) -5.08% and 4.25% | outcome (HEK293) | outcome (HaCat [1]) | max response (KB-3-1) 14.7% and 4.38% | max response (NIH3T3 [2]) 1.27% | outcome (NIH3T3 [2]) | outcome (HACAT [3]) | outcome (HEK293T) | Potency (MCC-13) | Potency (MCC-26) | Potency (MKL-1) | Potency (MKL-2) | outcome (NIH3T3 [4]) | Potency (UISO) | Potency (WaGa) | Potency (C33A) | Potency (CAOV3) | Potency (CASKI) | Potency (Es-2)
active: Potency (TAB165) 1.58 µM | Potency (W2) 1.9 µM

C[C@]12CC[C@H](O)CC1=CC[C@@H]1[C@H]2CC[C@]2(C)C(c3cccnc3)=CC[C@H]12
inactive: outcome (CRL-7250) | max response (HEK293) -4.02% | outcome (HaCat [1]) | max response (KB-3-1) -14.4% | max response (NIH3T3 [2]) 0.502% | outcome (HACAT [3]) inactive [at 17.4 µM] | Potency (MCC-13) | Potency (MCC-26) | Potency (MKL-1) | Potency (MKL-2) | Potency (UISO) | Potency (WaGa)

COc1cccc2cc(-c3nc(C4CCC(C(=O)O)CC4)n4ncnc(N)c34)[nH]c12 (stereo not given)
active: Potency (CRL-7250) 0.166 µM | Potency (HEK293) 5.9 µM and 3.66 µM | Potency (KB-3-1) 2.35 µM | Potency (NIH3T3 [2]) 7.31 µM | Potency (C33A) 7.94 µM | Potency (Es-2) 7.08 µM
inactive: max response (HaCat [1]) -14.5% | max response (NIH3T3 [2]) -35.2% | Potency (MCC-13) | Potency (MCC-26) | Potency (MKL-1) | Potency (MKL-2)

COc1ccc(CC2=NN3C([C@@H](CCc4ccccc4)[C@@H](C)O)=NC(C)C3C(=O)N2)cc1OC (stereo not given in full)
inactive: max response (CRL-7250) -0.833% | max response (HEK293) -3.77% | max response (HaCat [1]) -7.5% | max response (KB-3-1) 9.1% | max response (NIH3T3 [2]) 0.654% | Potency (MCC-13) | Potency (MCC-26) | Potency (MKL-1) | Potency (MKL-2) | Potency (UISO) | Potency (WaGa)

CCN(CC)CCCC(C)Nc1nc(C)cc(Nc2ccc3nc(C)cc(N)c3c2)n1 (stereo not given)
inactive: max response (CRL-7250) -4.56% | max response (HEK293) -11.7% | outcome (HaCat [1]) | outcome (KB-3-1) | outcome (NIH3T3 [2]) | outcome (HACAT [3]) | Potency (MCC-13) | Potency (MCC-26) | Potency (MKL-1) | Potency (MKL-2) | outcome (NIH3T3 [4]) | Potency (UISO) | Potency (WaGa)

CCN(c1ccccc1)c1cc(NC)[n+](C)c(C)n1
inactive: max response (CRL-7250) -1.6% | max response (HEK293) 1.35% | outcome (HaCat [1]) | max response (KB-3-1) 7.88% | max response (NIH3T3 [2]) -7.55% | outcome (HACAT [3]) | Potency (MCC-13) | Potency (MCC-26) | Potency (MKL-1) | Potency (MKL-2) | Potency (UISO) | Potency (WaGa)

CCOc1ccc(Cc2cc([C@@H]3O[C@H](CO)[C@@H](O)[C@H](O)[C@@H]3O)ccc2Cl)cc1
inactive: max response (CRL-7250) -1.42% | max response (HEK293) 1.73% | outcome (HaCat [1]) | max response (KB-3-1) 6.49% | max response (NIH3T3 [2]) 1.42% | outcome (HACAT [3]) | Potency (MCC-13) | Potency (MCC-26) | Potency (MKL-2) | Potency (UISO)

O=C(Nc1nc2ccccc2n1CCN1CCOCC1)c1cccc([N+](=O)[O-])c1
inactive: outcome (CRL-7250) | outcome (HEK293) | outcome (HaCat [1]) | max response (KB-3-1) 4.26% | outcome (NIH3T3 [2]) | outcome (HACAT [3]) | outcome (HEK293T) | Potency (MCC-13) | Potency (MCC-26) | outcome (NIH3T3 [4]) | Potency (UISO)

CCOc1cc(C(=O)Nc2ccc(Cl)c(-c3nc4ccccc4[nH]3)c2)cc(OCC)c1OCC
active: Potency (HEK293) 16.6 µM
inactive: outcome (CRL-7250) | max response (HaCat [1]) 1.32% and 3.52% | max response (KB-3-1) -16% and -9.64% | max response (NIH3T3 [2]) -3.49% | outcome (NIH3T3 [2]) | Potency (MCC-13) | Potency (MCC-26) | Potency (MKL-1) | outcome (NIH3T3 [4]) | Potency (WaGa) | Potency (CAOV3) | Potency (CASKI) | Potency (Es-2)

NC(=O)c1ccc(I)c([N+](=O)[O-])c1
inactive: max response (CRL-7250) 1.49% | outcome (HEK293) | outcome (HaCat [1]) | max response (KB-3-1) 7.82% | max response (NIH3T3 [2]) -1.58% | outcome (HACAT [3]) | outcome (HEK293T) | Potency (MCC-13) | Potency (MCC-26) | Potency (MKL-1) | Potency (MKL-2) | Potency (UISO) | Potency (WaGa)

CC(C)(N)C(=O)N[C@H](COCc1ccccc1)C(=O)N1CCC2(CC1)CN(S(C)(=O)=O)c1ccccc12
inactive: max response (CRL-7250) -61% | max response (HaCat [1]) -12.2% and 3.47% | max response (KB-3-1) -17.9% and 1.97% | max response (NIH3T3 [2]) -13.8% | Potency (MCC-13) | Potency (MCC-26) | Potency (MKL-1) | Potency (MKL-2) | Potency (UISO) | Potency (WaGa) | Potency (C33A) | Potency (CAOV3) | Potency (CASKI)
active: Potency (HEK293) 23.5 µM

CC[C@@H](C)[C@H](NC(=O)[C@H](CC1CCCCC1)NC(=O)c1ccno1)C(=O)N1CCC2(CCc3ccccc32)CC1
inactive: max response (CRL-7250) -8.58% and -11.9% | max response (HEK293) -11.2% | outcome (HaCat [1]) | max response (KB-3-1) -5.09% and 8.53% | max response (NIH3T3 [2]) -7.84% and -2.63% | outcome (HACAT [3]) | Potency (MCC-13) | Potency (MKL-1) | Potency (MKL-2) | Potency (UISO) | Potency (WaGa) | Potency (C33A) | Potency (CAOV3) | Potency (CASKI) | Potency (Es-2)
